Among all 2,300 compounds or so, about 2,000 (87%) were called active. So high a share suggests a set chosen from earlier hits. Only a sample is shown. A number with no mark means an inactive call. Cut-off read from the data, not from the text of the source: active = activation above about 49%; inactive = the rest.

Sequence of Aryl hydrocarbon receptor (Homo sapiens) (P35869 whole entry, looked up): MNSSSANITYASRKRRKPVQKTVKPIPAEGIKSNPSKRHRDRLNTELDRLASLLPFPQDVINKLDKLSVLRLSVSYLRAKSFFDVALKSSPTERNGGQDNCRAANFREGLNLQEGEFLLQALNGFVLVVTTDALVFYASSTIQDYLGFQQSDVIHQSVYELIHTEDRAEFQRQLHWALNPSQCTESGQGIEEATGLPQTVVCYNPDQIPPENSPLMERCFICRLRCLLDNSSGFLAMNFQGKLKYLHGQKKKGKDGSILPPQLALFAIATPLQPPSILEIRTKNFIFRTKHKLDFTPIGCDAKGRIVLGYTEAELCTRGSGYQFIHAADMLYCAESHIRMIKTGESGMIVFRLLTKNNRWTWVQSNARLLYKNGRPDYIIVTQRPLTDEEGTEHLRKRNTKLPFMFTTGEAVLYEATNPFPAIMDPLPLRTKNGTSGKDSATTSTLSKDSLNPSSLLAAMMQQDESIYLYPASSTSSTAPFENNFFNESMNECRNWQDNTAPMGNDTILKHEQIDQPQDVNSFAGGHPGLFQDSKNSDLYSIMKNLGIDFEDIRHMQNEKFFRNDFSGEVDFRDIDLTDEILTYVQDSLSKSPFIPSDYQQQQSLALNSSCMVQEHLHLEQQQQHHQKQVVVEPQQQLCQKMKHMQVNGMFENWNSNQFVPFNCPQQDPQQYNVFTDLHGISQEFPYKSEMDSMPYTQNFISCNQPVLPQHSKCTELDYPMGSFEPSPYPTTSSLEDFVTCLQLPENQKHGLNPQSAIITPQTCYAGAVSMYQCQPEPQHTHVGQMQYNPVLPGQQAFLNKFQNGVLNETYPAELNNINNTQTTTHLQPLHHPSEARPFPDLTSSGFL

The test has as its target Aryl hydrocarbon receptor (Homo sapiens) (UniProt P35869). The test is described as follows: AHR activators, confirmation, cell-based, luminescence, luciferase reporter, human (AID 2845).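 Note: HepG2 hepatoma cells carrying a DRE-driven firefly luciferase reporter; 0% = vehicle wells and 100% = reference agonist wells.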 As to conditions: human cells, AHR-responsive luciferase reporter, at 9 µM, active compounds read high. On the technique in general: In a reporter assay the amount or activity of a reporter protein is the signal.
As for `Cc1ccc(-c2nc(C#N)c(NCCCn3ccnc3)o2)cc1`, the activation is 107% (active).
The result for `CN(C)c1nc(Nc2ccc(Cl)c(Cl)c2)nc(N(C)C)n1` reads 129% (active).
The result for `Cn1c(C(=O)NCCc2ccsc2)cc2c(=O)n(C)c3ccccc3c21` reads 65.4% (active); that for `O=C(CSc1ccccn1)Nc1nc2c(ccc3ccccc32)s1`, 130% (active); that for `CCn1ccnc1CN(C)Cc1nc(-c2ccc3c(c2)OCO3)no1`, 79.9% (active).
The result for `Cc1csc(NC(=S)Nc2cccc(Cl)c2)n1` reads 98.7% (active); that for `CSc1ccc(C#N)cc1NC(=O)c1ccc(Cl)cc1`, 86.5% (active); that for `Cc1ccc(NC(=O)Nc2cccnc2)cc1`, 67.7% (active).
With `CCN(CC)C(=O)Oc1ccc(Br)cc1C(=O)Nc1ccc(F)c(Cl)c1`, the activation is 124% (active).
The result for `COc1ccc(NC(=O)c2ccco2)cc1NC(=O)c1ccc(C#N)cc1F` reads 71.7% (active).
The result for `COc1ccc2nc(Nc3nc(-c4ccncc4)cs3)sc2c1` reads 101% (active); that for `Cc1noc(C)c1/C=N/Nc1ccc2ccccc2n1`, 176% (active).
Turning to `CCC(C)NCC(=O)Nc1ccc([N+](=O)[O-])cc1C(=O)Nc1ccccc1F` (stereo not given), the activation was 88.2% (active).
Consider `Cc1cccc(NC(=O)c2ccc3ccccc3n2)n1`, for which the activation is 128% (active).
The result for `C=CCOc1c(Br)cc(/C=N\n2nnnc2N)cc1OC` reads 77.9% (active).
The result for `COc1ccc(Cl)cc1C(=O)Nc1ccc(N(C)C(C)=O)cc1` reads 78.6% (active).
In the case of `Brc1ccc(C2CC(c3ccccc3)=Nc3ccccc3N2)cc1` (stereo not given), the activation is 80.8% (active).
The result for `COc1ccc(C2NC(=O)c3ccccc3N2)cc1` (stereo not given) reads 39.3%; that for `COc1cccc(-n2c(SCC(=O)NC3CCCCC3)nc3n[nH]c(C)c3c2=N)c1`, 83.7% (active); that for `CCOC(=O)c1nc(-c2ccc3c(c2)OCO3)[nH]c1C`, 68.3% (active).
The result for `N#C/C(=C(/O)COc1cccc2ccccc12)c1nc2ccccc2[nH]1` reads 84.1% (active); that for `COc1ccc(OC)c(-c2csc(-c3cccs3)n2)c1`, 94.4% (active); that for `C/C(=N/NC(=S)Nc1ccccc1)c1ccc2c(c1)OCO2`, 16%.
The result for `COc1cccc(OC)c1C(=O)Nc1ccc(N2CCCCC2)cc1` reads 80.7% (active); that for `CCOc1ccccc1NC(=O)c1cccnc1`, 121% (active); that for `CCC(=O)NC(=S)Nc1ccc(NC(=O)c2ccco2)c(Cl)c1`, 82% (active).
Turning to `O=C(NCCCn1ccnc1)c1cc(-c2ccccc2)on1`, the activation is 323% (active).
The result for `Cc1nnc(NC(=O)/C=C/c2ccco2)s1` reads 127% (active).
The result for `O=C(Cn1c(NCCO)nc2ccccc21)c1ccc(Cl)cc1Cl` reads 115% (active); that for `COc1cc(/C=N/N=C(\N)c2nonc2N)cc(OC)c1OC`, 101% (active).
In the case of `Cn1c(SCC(=O)c2ccccc2)ncc(C(=O)Nc2ccc(F)cc2)c1=O`, the activation was 120% (active).
Next, `Cc1ccc(NC(=O)NNC(=O)c2sccc2-n2cccc2)cc1`: 101% (active); `COc1ccc(C(=O)Nc2ccccc2C(=O)N/N=C/c2ccccc2OC)cc1`: 66.5% (active); `C/C(=N\NC(=O)c1cccnc1)c1ccc(-n2ccnc2)cc1`: 86.3% (active).
The result for `O=C(N/N=C/c1c[nH]c2ccccc12)c1cc2ccccc2o1` reads 42.3%; that for `COc1cc(CNCc2ccc3c(c2)OCO3)c([N+](=O)[O-])cc1OC`, 87.3% (active).
As to `O=C(Nc1ccc(C(F)(F)F)cc1)c1cccc(-n2cnnn2)c1`, the activation was 106% (active).
In the case of `Cc1cccc(N=Nc2c(O)[nH]c3ccc(F)cc23)c1`, the activation is 147% (active).
The result for `Cc1cc(N2CCOCC2)nc(-c2ccc(Br)cc2)n1` reads 60.3% (active); that for `COc1cc2ccccc2cc1C(=O)Nc1ccc(N2CCOCC2)cc1`, 118% (active).

The values are drawn from PubChem BioAssay AID2845 (The Scripps Research Institute Molecular Screening Center, 2010).
